The source of these data is PubChem BioAssay (Tox21).

Where “and” joins values, the source holds several entries; their conditions need not be identical. Identical values can stand only once. Records with an inconclusive call do not appear. Where a call stands in place of a potency, no number is given. Calls of active or inactive are those of the source. Calls follow the shape of the dose curve; as a rule, active = well fitted cell-killing curve with a large enough effect in the repeat runs; inconclusive = weak or mixed curves, or effect the other way; inactive = flat fitted curve, though single readings scatter.
Potency is read from the fitted curve at half-maximal effect.

One test is described as follows: cAMP Responsive Elements (CRE) small molecule antagonists, cell-based qHTS assay: qHTS cell viability counter screen (AID 2060913). Also: nearly all actives have a fitted effect of over 40% in size. Conditions: CRE-bla HEK293T viability, CellTiter-Glo luminescence, 5 h; series mostly up to 92.4 µM. The method in brief:
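CRE-bla HEK293T cells were seeded in assay medium with 10% dialyzed FBS, incubated 18 hrs at 37 C, then exposed to compounds plus 0.25 uM final NKH477 for 3 hrs. Viability was read by CellTiter-Glo luminescence after 30 min, in the same wells.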
On the technique in general: In qHTS, concentration-response curves come from the screen itself.
On to `CC(Cl)(Cl)Cl`, for which the Potency entry is “inactive”.
Regarding `Nc1ccc([N+](=O)[O-])cc1N`, the Potency entry was “inactive”.
On to `CC(C)CON=O`, for which the Potency entry was “inactive”.
The same measure, in the same setting: the result for `OCCOCCO` reads “inactive”.
Consider `CCCCN(CCCC)C(=S)[S-].CCCCN(CCCC)C(=S)[S-].[Zn+2]`, for which the Potency result is “inactive”.
`CC(Cl)CN(C)C` (stereo not given): the Potency result was “inactive”.
Regarding `CCCCC(CC)COC(=O)c1ccc(C(=O)OCC(CC)CCCC)c(C(=O)OCC(CC)CCCC)c1` (stereo not given), the Potency result was “inactive”.
Turning to `O=C(Cl)/C=C/C(=O)Cl`, the Potency result is “inactive”.
Consider `CCCC[N+]1(C)[C@@H]2CC(OC(=O)[C@H](CO)c3ccccc3)C[C@H]1[C@@H]1O[C@@H]12` (stereo not given in full), for which the Potency entry was “inactive”.
As to `Oc1cccc(Cl)c1Cl`, the Potency result was “inactive”.
Take `Oc1ccccc1-c1ccccc1`: the Potency result is “inactive”.
Take `CC[n+]1ccccc1`: the Potency entry is “inactive”.
On to `C[C@]12CC[C@H](O)CC1=CC[C@@H]1[C@@H]2CC[C@]2(C)C(=O)CC[C@@H]12`, for which the Potency result is “inactive”.
On to `CNC(=O)O/N=C(/CSC)C(C)(C)C`, for which the Potency result was “inactive”.
Regarding `OCC1CO1` (stereo not given), the Potency entry was “inactive”.
With `CCN(CC)C(=O)/C(Cl)=C(\C)OP(=O)(OC)OC`, the Potency entry is “inactive”.
Regarding `Brc1ccc(Oc2ccccc2)cc1`, the Potency result was “inactive”.
For `CCCSP(=S)(OCC)Oc1ccc(Cl)cc1Cl` (stereo not given), the Potency result was “inactive”.
For the compound `CCC(C)(c1ccc(O)cc1)c1ccc(O)cc1`, the Potency result is “inactive”.
Still for that read-out and setting: the result for `CC(C)N(C(=O)SC/C(Cl)=C/Cl)C(C)C` reads “inactive”; that for `Cc1cccc(N)c1C`, “inactive”; that for `COC(=O)/C=C(\C)OP(=O)(OC)OC`, “inactive”.
Regarding `CNC`, the Potency result is “inactive”.
For the compound `CC(=O)[O-].CC(=O)[O-].[Hg+2]`, the Potency is 8.63 µM (active).
As for `Oc1ccc(Cl)cc1Cc1ccccc1`, the Potency entry was “inactive”.
For `CCC[CH2][Sn]([CH2]CCC)([CH2]CCC)[O][Sn]([CH2]CCC)([CH2]CCC)[CH2]CCC`, the Potency was 1.5 µM (active).
For the compound `O=S(=O)(C(Cl)(Cl)Cl)C(Cl)(Cl)Cl`, the Potency result is “inactive”.
As for `CC(Cl)(Cl)C(=O)O`, the Potency result is “inactive”.
With `O=C(O)CCCc1ccc(N(CCCl)CCCl)cc1`, the Potency entry was “inactive”.
Turning to `CCOP(=S)(OCC)Oc1cc(-c2ccccc2)on1`, the Potency result was “inactive”.
The same measure, in the same setting: for `C[C@]12CCC(=O)C=C1CC[C@@H]1[C@@H]2CC[C@]2(C)C(=O)CC[C@@H]12` the value was “inactive”; for `O=C(CCCCl)c1ccc(F)cc1`, “inactive”; for `CC/C(=N\OC/C=C/Cl)C1=C(O)CC(C2CCOCC2)CC1=O` (stereo not given), “inactive”.
For `N#CCc1ccccc1`, the Potency result was “inactive”.
Still for that read-out and setting: the result for `Cl/C=C\Cl` reads “inactive”; that for `CC(C)=CCOc1c2occc2cc2ccc(=O)oc12`, “inactive”.
Still for that read-out and setting: for `CNN` the value was “inactive”; for `N[C@@H]1C[C@H]1c1ccccc1`, “inactive”.
In the case of `OCCCCO`, the Potency result was “inactive”.
`CCCCCCCCCCCCCCCC[N+](C)(C)C`: the Potency was 54.5 µM (active).

A short description of a further test: cAMP Responsive Elements (CRE) small molecule agonists, cell-based qHTS assay: qHTS cell viability counter screen (AID 2060914).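 Also: viability read after 3 h of compound exposure; nearly all actives have a fitted effect of over 50% in size.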 Conditions: CRE-bla HEK293T viability, CellTiter-Glo luminescence, 5 h; series mostly up to 92.4 µM. The method in brief:
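CRE-bla HEK293T cells in 10% dialyzed FBS medium were exposed to compounds for 3 h at 37C after 18 h plating. CellTiter-Glo was then added in the same wells, and luminescence was read after 30 min at room temperature.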
With `CC(Cl)(Cl)Cl`, the Potency entry is “inactive”.
`Nc1ccc([N+](=O)[O-])cc1N`: the Potency result is “inactive”.
Take `CC(C)CON=O`: the Potency entry is “inactive”.
The same measure, in the same setting: for `OCCOCCO` the value was “inactive”; for `CCCCN(CCCC)C(=S)[S-].CCCCN(CCCC)C(=S)[S-].[Zn+2]`, “inactive”.
With `CC(Cl)CN(C)C` (stereo not given), the Potency result is “inactive”.
With `CCCCC(CC)COC(=O)c1ccc(C(=O)OCC(CC)CCCC)c(C(=O)OCC(CC)CCCC)c1` (stereo not given), the Potency entry was “inactive”.
Turning to `O=C(Cl)/C=C/C(=O)Cl`, the Potency entry was “inactive”.
The same measure, in the same setting: for `CCCC[N+]1(C)[C@@H]2CC(OC(=O)[C@H](CO)c3ccccc3)C[C@H]1[C@@H]1O[C@@H]12` (stereo not given in full) the value was “inactive”.
Still for that read-out and setting: for `Oc1cccc(Cl)c1Cl` the value was “inactive”; for `Oc1ccccc1-c1ccccc1`, “inactive”; for `CC[n+]1ccccc1`, “inactive”.
For `C[C@]12CC[C@H](O)CC1=CC[C@@H]1[C@@H]2CC[C@]2(C)C(=O)CC[C@@H]12`, the Potency entry was “inactive”.
Turning to `CNC(=O)O/N=C(/CSC)C(C)(C)C`, the Potency entry is “inactive”.
As for `OCC1CO1` (stereo not given), the Potency result was “inactive”.
As to `CCN(CC)C(=O)/C(Cl)=C(\C)OP(=O)(OC)OC`, the Potency result is “inactive”.
On to `Brc1ccc(Oc2ccccc2)cc1`, for which the Potency entry is “inactive”.
With `CCCSP(=S)(OCC)Oc1ccc(Cl)cc1Cl` (stereo not given), the Potency entry is “inactive”.
As to `CCC(C)(c1ccc(O)cc1)c1ccc(O)cc1`, the Potency entry is “inactive”.
On to `CC(C)N(C(=O)SC/C(Cl)=C/Cl)C(C)C`, for which the Potency entry was “inactive”.
On the same count and under the same terms, the result for `Cc1cccc(N)c1C` reads “inactive”.
Same read-out and setting: the result for `COC(=O)/C=C(\C)OP(=O)(OC)OC` reads “inactive”.
On to `CNC`, for which the Potency result was “inactive”.
In the case of `CC(=O)[O-].CC(=O)[O-].[Hg+2]`, the Potency is 10.9 µM (active).
Still for that read-out and setting: for `Oc1ccc(Cl)cc1Cc1ccccc1` the value was “inactive”; for `CCC[CH2][Sn]([CH2]CCC)([CH2]CCC)[O][Sn]([CH2]CCC)([CH2]CCC)[CH2]CCC`, 1.34 µM (active).
In the case of `O=S(=O)(C(Cl)(Cl)Cl)C(Cl)(Cl)Cl`, the Potency result was “inactive”.
As for `CC(Cl)(Cl)C(=O)O`, the Potency entry was “inactive”.
Same read-out and setting: for `O=C(O)CCCc1ccc(N(CCCl)CCCl)cc1` the value was “inactive”; for `CCOP(=S)(OCC)Oc1cc(-c2ccccc2)on1`, “inactive”; for `C[C@]12CCC(=O)C=C1CC[C@@H]1[C@@H]2CC[C@]2(C)C(=O)CC[C@@H]12`, “inactive”.
With `O=C(CCCCl)c1ccc(F)cc1`, the Potency result was “inactive”.
`CC/C(=N\OC/C=C/Cl)C1=C(O)CC(C2CCOCC2)CC1=O` (stereo not given): the Potency entry was “inactive”.
Turning to `N#CCc1ccccc1`, the Potency result was “inactive”.
For `Cl/C=C\Cl`, the Potency entry is “inactive”.
As for `CC(C)=CCOc1c2occc2cc2ccc(=O)oc12`, the Potency entry is “inactive”.
Take `CNN`: the Potency result was “inactive”.
With `N[C@@H]1C[C@H]1c1ccccc1`, the Potency entry was “inactive”.
For the compound `OCCCCO`, the Potency result is “inactive”.
With `CCCCCCCCCCCCCCCC[N+](C)(C)C`, the Potency is 29.5 µM (active) and 61.1 µM (active) and 26.6 µM (active).
